Source: PubChem BioAssay
The entries come from a sample that favours hits as a whole.
LmPK inh = LmPK (Leishmania mexicana) enzyme inhibition | purified LmPK, Kinase-Glo ATP luminescence, 1 h | Potency, µM (top dose mostly 57.5 µM), for inactives: at the top dose activity change, negative = inhibition, actives largely listed as inhibitors | 0.37% of 290,000 active | AID 1721; also: potency is read from the fitted curve at half-maximal effect; % is scaled to controls: 0 for no effect and ±100 for the full control effect
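qHTS format; LmPK 0.1 nM; substrates PEP 0.5 mM and ADP 0.1 mM. One-hour room-temperature incubation, then coupled luciferase luminescence; 0.5 nM enzyme wells mark activation.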
Giardia FBPA inh = inhibitors of Giardia lamblia fructose-1,6-bisphosphate aldolase; A8B2U2; purified Giardia FBPA; 0.71% of 290,000 active; Potency, µM (highest dose often 59.6 µM), without a hit: at the highest dose activity, negative = inhibition, hits mostly inhibitors; AID 2451; also: potency is read from the fitted curve at half-maximal effect; % is scaled to controls: 0 for no effect and ±100 for the full control effect; nearly all actives have a fitted effect of over 55% in size
Target sequence (A8B2U2 whole entry, looked up): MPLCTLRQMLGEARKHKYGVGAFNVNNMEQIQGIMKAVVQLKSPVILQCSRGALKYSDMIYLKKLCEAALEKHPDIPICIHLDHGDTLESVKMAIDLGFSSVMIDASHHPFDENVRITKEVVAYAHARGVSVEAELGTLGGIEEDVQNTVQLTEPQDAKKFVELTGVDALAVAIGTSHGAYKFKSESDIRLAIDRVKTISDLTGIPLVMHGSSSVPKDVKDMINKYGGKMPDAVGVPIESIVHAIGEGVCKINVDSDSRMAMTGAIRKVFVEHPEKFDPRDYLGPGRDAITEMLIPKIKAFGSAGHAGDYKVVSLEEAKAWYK
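Giardia FBPA (40 nM reagent) was preincubated 10 min at RT with compound (up to 57.5 uM final), then substrate plus GAPDH/TPI/NAD/arsenate coupling system with diaphorase/resazurin was added; resorufin fluorescence (525/598 nm) was read after 20 min.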
Shiga toxin inh = Shiga toxin inhibition. Vero cells, Shiga toxin protein synthesis inhibition reporter. inhibition, % at 38.7 µM. 9.2% of 290,000 active; in the data active = inhibition mostly above about 28%, no sharp cut-off; inactive = mostly below about 43%; also: 0% is about no effect
CHX counter = counter-screen for Shiga toxin inhibitors: cycloheximide protein synthesis inhibition; max response, %; AID 2314; cell reporter, cycloheximide protein synthesis inhibition counterscreen; 12% of 300,000 active; in the data active = max response mostly above about 13%, no sharp cut-off; inactive = mostly below about 14%; also: read at 38.3 µM for the half of the compounds with a filed dose; 0% is about no effect
Tb PYK inh = blocks Trypanosoma brucei pyruvate kinase. Q57TT1. TbPYK enzyme, Kinase-Glo Plus ATP luminescence, 45 min. Potency, µM (highest dose often 76.8 µM), without a hit: at the highest dose activity, negative = inhibition, usual class: inhibitors. 0.12% of 410,000 active. AID 624173; also: potency is read from the fitted curve at half-maximal effect; % is scaled to controls: 0 for no effect and ±100 for the full control effect; nearly all actives have a fitted effect of over 50% in size
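Activity of T. brucei pyruvate kinase was followed by Kinase-Glo Plus luminescence after the enzyme reacted 45 min at room temperature with 130 uM ADP (final) and substrate. Test compounds were added before ADP at multiple concentrations.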
RE007 growth inh = less growth of the S. pombe RE007 Vpr strain. S. pombe RE007 Vpr strain, BacTiter-Glo ATP luminescence, 24 h. Potency, µM (top dose mostly 92.2 µM), inactives show at the top dose activity change, negative = less growth, usual class: inhibitors. 0.21% of 360,000 active. AID 651644; active = well fitted falling curve with a large enough effect; inconclusive = small, poorly fitted or top-dose-only effect; inactive = no such curve, though single readings can be large or run the other way; also: potency is read from the fitted curve at half-maximal effect; % is scaled to controls: 0 for no effect and ±100 for the full control effect; nearly all actives have a fitted effect of over 50% in size
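Fission yeast RE007 carrying one integrated HIV-1 vpr copy, seeded at OD 0.01 in PMG+AL medium with 23 nL pinned compound. Grown 24 h at 30 degrees; viability read by BacTiter-Glo luminescence after 5 min.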
* marks the source's active call; other numbers are inactive results; [ ] = another dose, or the depositor's remark. Unless noted, calls follow the shape of the dose curve; as a rule, active = well fitted curve in the direction sought with a large enough effect; inconclusive = small, poorly fitted or top-dose-only effect, or another doubt; inactive = no such curve, though single readings can be large; an effect the other way counts as inactive or inconclusive.

For COc1ccc(OC)c(N2C(=O)NC(=O)/C(=C/c3ccc([N+](=O)[O-])s3)C2=O)c1 the results were LmPK inh inconclusive, Giardia FBPA inh 13µM*, Shiga toxin inh -4, CHX counter -5, Tb PYK inh inconclusive and RE007 growth inh -29%.
Screening Cc1ccc(F)cc1CNC(=O)C1CCC(=O)N(CCCN2CCCC2=O)C1 (centres undefined) returned LmPK inh 6%, Shiga toxin inh 18, CHX counter 22*, Tb PYK inh -4% and RE007 growth inh 6%.
Cc1ccc(S(=O)(=O)NC(=O)c2cc(C)n(-c3ccccc3)c2C)cc1 was read as LmPK inh 1%, Giardia FBPA inh 23%, Shiga toxin inh -23, CHX counter 8, Tb PYK inh -10% and RE007 growth inh 7%.
For CSCCC(NC(=O)c1cc(S(=O)(=O)N2CCOCC2)ccc1C)c1nc2ccccc2[nH]1 (centres undefined) the results were Tb PYK inh -1% and RE007 growth inh -18%.
Screening O=C(N/N=C\c1cccnc1)c1ccc(Cl)cc1Cl returned LmPK inh -1%, Giardia FBPA inh 7%, Shiga toxin inh 54*, CHX counter 31*, Tb PYK inh 1% and RE007 growth inh 7%.
`Cc1ccc(COc2ccc(C)nc2[N+](=O)[O-])cc1` gave LmPK inh 7%, Giardia FBPA inh 11%, Shiga toxin inh 83*, CHX counter 50*, Tb PYK inh 1% and RE007 growth inh -8%.
Cc1nn(C)cc1/C=N/NC(=O)c1ccc2c(c1)OCO2 was read as LmPK inh -12%, Giardia FBPA inh 1%, Shiga toxin inh 26, CHX counter 16*, Tb PYK inh -8% and RE007 growth inh -10%.
O=C(Nc1ccc2c(c1)OCCO2)C1CCN(C(=O)c2ccc(F)cc2)CC1 was read as LmPK inh 0%, Giardia FBPA inh -5%, Shiga toxin inh 109*, CHX counter 31*, Tb PYK inh 0% and RE007 growth inh 3%.
Cc1ccc(CNC(=O)COc2ccc(C)nc2[N+](=O)[O-])cc1 was read as LmPK inh -1%, Giardia FBPA inh 16%, Shiga toxin inh -9, CHX counter -3, Tb PYK inh -6% and RE007 growth inh 3%.
CCOc1ccc(C2C(C(=O)c3ccc(C)o3)=C(O)C(=O)N2c2nc(C)c(C(=O)OC)s2)cc1 (centres undefined) was read as LmPK inh 5%, Giardia FBPA inh -23%, Shiga toxin inh 47*, CHX counter 26*, Tb PYK inh 0% and RE007 growth inh -13%.
Screening COc1ccc(-c2nnc(SCC(=O)Nc3cc(C)on3)o2)cc1 returned LmPK inh -1%, Giardia FBPA inh -1%, Shiga toxin inh 44*, CHX counter 33*, Tb PYK inh 0% and RE007 growth inh 30%.
`Cc1sc2ncnc(SCC(=O)c3cccs3)c2c1C` gave LmPK inh 1%, Giardia FBPA inh 3%, Shiga toxin inh 72*, CHX counter 35*, Tb PYK inh -1% and RE007 growth inh 1%.
Screening CCCCOC(=O)Nc1ccc(N(C)C)cc1 returned LmPK inh -10%, Giardia FBPA inh -1%, Shiga toxin inh 116*, CHX counter 80*, Tb PYK inh -25% and RE007 growth inh -18%.
Screening CCOc1ccc(N=Cc2c(O)cc(C)oc2=O)cc1 returned LmPK inh -6%, Giardia FBPA inh -1%, Shiga toxin inh -4, CHX counter -3, Tb PYK inh 0% and RE007 growth inh 3%.
For CCOc1ccc(CNC(=O)CCS(=O)(=O)c2cc3c(cc2Cl)NC(=O)CO3)cc1OC the results were Tb PYK inh -1%.
Screening O=C(CCn1c(=O)c2cccn2c2cccnc21)N1CCN(c2cccc(C(F)(F)F)c2)CC1 returned Tb PYK inh 4%.
`CC(C)(C)c1ccc(S(=O)(=O)c2cnc(SCC(=O)Nc3ccc4c(c3)OCCO4)[nH]c2=O)cc1` gave Tb PYK inh -5%.
CCC(C)(C)NC(=O)C(c1cccc(OC)c1OC)N(C(=O)CCC(=O)Nc1cc(C)on1)c1ccc2c(c1)OCCO2 (centres undefined) was read as LmPK inh -3%, Giardia FBPA inh 0%, Shiga toxin inh 37, CHX counter 10, Tb PYK inh 3% and RE007 growth inh -23%.
`CCCS(=O)(=O)N1CC(=O)N(c2ccc(Cl)cc2)C(C)(C(=O)NC2CCCC2)C1` (centres undefined) gave Tb PYK inh 5%[15.4 µM].
For O=C1CC(SCc2nc3ccccc3[nH]2)C(=O)N1c1cccc(F)c1 (centres undefined) the results were LmPK inh 2%, Giardia FBPA inh -19%, Shiga toxin inh -8, CHX counter -1, Tb PYK inh -7% and RE007 growth inh 32µM*.
N#CC1=C(N)Oc2c(c(=O)sc3ccccc23)C1c1ccncc1 (centres undefined) was read as LmPK inh 20%, Giardia FBPA inh 15%, Shiga toxin inh 7, CHX counter 20*, Tb PYK inh -4% and RE007 growth inh -2%.
FC(F)(F)c1nc(SCc2ccccc2)n[nH]1 was read as Tb PYK inh -5% and RE007 growth inh -5%.
`Cc1ccc(NC(=O)NNC(=O)c2cccs2)cc1` gave LmPK inh 3%, Giardia FBPA inh 3%, Shiga toxin inh 38*, CHX counter 17*, Tb PYK inh 4% and RE007 growth inh -23%.
Screening COc1ccc(CCNC(=S)Nc2ccccc2)cc1 returned LmPK inh 8%, Giardia FBPA inh -17%, Shiga toxin inh 3, CHX counter 15, Tb PYK inh 1% and RE007 growth inh -3%.
O=S(=O)(CC(CN1CCCCC1)N1CCCCC1)c1ccccc1 (centres undefined) was read as LmPK inh 6%, Giardia FBPA inh 1%, Shiga toxin inh 54, CHX counter 27*, Tb PYK inh -4% and RE007 growth inh 5%.
Screening COCCNC(=O)Nc1ccc2nc(C)sc2c1 returned LmPK inh -2%, Giardia FBPA inh -12%, Shiga toxin inh 64, CHX counter 13, Tb PYK inh -5% and RE007 growth inh 3%.
COc1cc(OC)cc(-c2nc3nc(C)c(CCC(=O)Nc4ccc(Cl)cc4)c(C)n3n2)c1 was read as Tb PYK inh -1%.
CCOc1ccccc1Nc1ccc(C(=O)O)cc1N was read as LmPK inh 0%, Giardia FBPA inh -5%, Shiga toxin inh -6, CHX counter 10, Tb PYK inh -3% and RE007 growth inh -23%.
C/C(=N\NC(=O)c1ccoc1C)c1cccc2ccccc12 was read as LmPK inh 3%, Giardia FBPA inh -4%, Shiga toxin inh 80*, CHX counter 62*, Tb PYK inh 5% and RE007 growth inh 0%.
